A short description of this assay: chemical genetic growth profiling, strain panel (AID 1159580).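 Note: tested at 20 µM; growth read once vehicle control cultures reached saturation at 30 °C; 1 = growth at the plate median or of vehicle wells; lower values mean less growth of the strain.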 The conditions noted are these: S. cerevisiae deletion strains, growth OD.
Where [1] appears, read: locus YAL040C, strain CLN3, hits give low values.
[2] abbreviates: locus YCL061C, strain MRC1 (second series), hits give low values.
[3] abbreviates: locus YDR363W, strain ESC2, hits give low values.
The mark [4] stands for this setting: locus YER002W, strain NOP16, hits give low values.
[5] abbreviates: locus YJR075W, strain HOC1, hits give low values.
Where [6] appears, read: locus YMR307W, strain GAS1, hits give low values.
Setting [7] is: locus YNL128W, strain TEP1, hits give low values.
Where [8] appears, read: locus YNL175C, strain NOP13, hits give low values.
The mark [9] stands for this setting: locus YNL197C, strain WHI3, hits give low values.
Where [10] appears, read: locus YNL224C, strain SQS1, hits give low values.
Where [11] appears, read: locus YNL322C, strain KRE1, hits give low values.
The mark [12] stands for this setting: locus YOR083W, strain WHI5 (second series), hits give low values.
Setting [13] is: locus YAL013W, strain DEP1, hits give low values.
The mark [14] stands for this setting: locus YMR263W, strain SAP30, hits give low values.
[15] abbreviates: locus YNL153C, strain GIM3, hits give low values.
Where [16] appears, read: locus YPL241C, strain CIN2, hits give low values.
Setting [17] is: locus YGR229C, strain SMI1, hits give low values.
The mark [18] stands for this setting: locus YPL055C, strain LGE1, hits give low values.
Setting [19] is: locus YDR150W, strain NUM1, hits give low values.
[20] abbreviates: locus YGR078C, strain PAC10, hits give low values.

Out of some 5,500 compounds screened, about 2,000 (36%) were called active. Inconclusive results (about 18%) are left out. The list shows a part of the results. Values without a mark were called inactive. Cut-off read from the data, not from the text of the source: active = normalized growth mostly below about 0.91 (no sharp cut-off); inconclusive = no clear call, values can overlap the other calls; inactive = mostly above about 0.92.

Turning to `OC[C@H]1O[C@@H](n2cnc3c(Nc4ccccc4)ncnc32)C(O)[C@H]1O` (stereo not given in full), the normalized growth is 0.966 under setting [1]; 0.999 under setting [2]; 0.908 under setting [3]; 0.977 under setting [4]; 1.01 under setting [5]; 1.02 under setting [6]. Moreover, the normalized growth is 0.987 under setting [7]; 0.98 under setting [8]; 0.963 under setting [9]; 0.979 under setting [10]; 1.02 under setting [11]; 0.96 under setting [12].
As to `CN1CCc2cc(O)c(O)cc2C(c2ccccc2)C1` (stereo not given), the normalized growth reads like this: under setting [13], 1.02; under setting [1], 1; under setting [2], 0.997; under setting [3], 1.02; under setting [4], 1; under setting [14], 1. Further, the normalized growth is, setting by setting: under setting [6], 0.998; under setting [7], 1; under setting [15], 1.01; under setting [8], 1.01; under setting [9], 1.01; under setting [10], 1. Also, the normalized growth under setting [11] is 1, the normalized growth under setting [12] is 1.01 and the normalized growth under setting [16] is 1.
Regarding `Cc1cccc(C2CN(C)CCc3c2cc(O)c(O)c3Cl)c1` (stereo not given), the normalized growth is, setting by setting: under setting [1], 1.01; under setting [2], 0.988; under setting [3], 1; under setting [4], 1.01; under setting [6], 1.01; under setting [8], 1.01. The normalized growth was 1.01 under setting [9]; 1.01 under setting [10]; 0.973 under setting [11]; 1.01 under setting [12]; 0.996 under setting [16].
As to `CN1CCc2cc(Cl)c(O)cc2[C@@H](c2ccccc2)C1`, the normalized growth under setting [1] is 1.01; the normalized growth under setting [2] was 1; the normalized growth under setting [3] is 1.01; the normalized growth under setting [4] is 1.04; the normalized growth under setting [17] is 1.03; the normalized growth under setting [6] is 0.993. Moreover, the normalized growth is 1.02 under setting [15]; 1.01 under setting [8]; 0.995 under setting [9]; 1.01 under setting [10]; 1.03 under setting [12]; 0.995 under setting [18].
On to `C=CCN1CCc2c(cc(O)c(O)c2Br)[C@@H](c2ccccc2)C1`, for which the normalized growth was 1.03 under setting [1]; 0.8 (active) under setting [3]; 1 under setting [4]; 0.945 under setting [15]; 1.04 under setting [8]; 0.98 under setting [9]. Besides, the normalized growth was 1.02 under setting [10], 0.987 under setting [12] and 0.122 (active) under setting [16].
As to `C=CCN1CCc2c(cc(O)c(O)c2Cl)C(c2ccccc2)C1` (stereo not given), the normalized growth was 0.917 under setting [13]; 0.992 under setting [1]; 0.934 (active) under setting [2]; 0.907 (active) under setting [19]; 0.891 under setting [3]; 0.996 under setting [4]. Besides, the normalized growth under setting [14] was 0.995; the normalized growth under setting [6] was 0.993; the normalized growth under setting [15] is 0.911; the normalized growth under setting [8] was 0.981; the normalized growth under setting [9] is 0.904; the normalized growth under setting [10] was 1.04. Also, the normalized growth under setting [11] is 0.754 (active) and the normalized growth under setting [12] is 0.958.
As for `Oc1cc2c(c(Cl)c1O)CCNCC2c1ccccc1` (stereo not given), the normalized growth reads like this: under setting [1], 0.985; under setting [2], 0.985; under setting [19], 0.925 (active); under setting [3], 0.977; under setting [4], 0.978; under setting [20], 0.995. Further, the normalized growth is, setting by setting: under setting [5], 0.875 (active); under setting [14], 1.01; under setting [6], 0.988; under setting [15], 0.967; under setting [8], 1.02; under setting [9], 1.01. For the same molecule, the normalized growth is 1.04 under setting [10]; 0.981 under setting [11]; 1.01 under setting [12]; 0.57 (active) under setting [18]; 0.981 under setting [16].
`C=CCN1CCc2cc(O)c(O)cc2C(c2ccccc2)C1` (stereo not given): the normalized growth is, setting by setting: under setting [13], 0.95; under setting [1], 1.06; under setting [2], 0.979; under setting [3], 0.994; under setting [4], 1.02; under setting [20], 1.01. Moreover, the normalized growth is 0.917 under setting [17]; 1 under setting [14]; 1 under setting [6]; 1.02 under setting [7]; 1.01 under setting [15]; 1.02 under setting [8]. In addition, the normalized growth is, setting by setting: under setting [9], 1.02; under setting [10], 1; under setting [11], 0.966; under setting [12], 1.02.
With `CN1CCc2c(cc(O)c(O)c2Cl)C(c2cccc(Cl)c2)C1` (stereo not given), the normalized growth was 1.07 under setting [1]; 0.945 under setting [2]; 0.962 under setting [3]; 1.01 under setting [4]; 0.837 (active) under setting [5]; 0.993 under setting [6]. In addition, the normalized growth under setting [8] is 1; the normalized growth under setting [9] was 0.991; the normalized growth under setting [10] was 1.01; the normalized growth under setting [11] was 0.917; the normalized growth under setting [12] is 0.982; the normalized growth under setting [18] is 0.466 (active). The normalized growth under setting [16] is 0.927 (active).
On to `Oc1ccc(C2CNCCc3c2cc(O)c(O)c3Cl)cc1` (stereo not given), for which the normalized growth by setting is: under setting [1], 0.987; under setting [2], 0.986; under setting [3], 1.03; under setting [4], 0.997; under setting [14], 0.994; under setting [6], 1.02. The normalized growth is, setting by setting: under setting [7], 0.984; under setting [15], 0.935; under setting [8], 1; under setting [9], 0.977; under setting [10], 1.06; under setting [11], 1.02. Besides, the normalized growth by setting is: under setting [12], 0.965; under setting [18], 0.989; under setting [16], 0.981.
As for `O=C(CC[N+](=O)[O-])OC[C@H]1O[C@@H](O)[C@H](OC(=O)CC[N+](=O)[O-])[C@@H](OC(=O)CC[N+](=O)[O-])[C@@H]1OC(=O)CC[N+](=O)[O-]`, the normalized growth (locus YBR021W, strain FUR4, hits give low values) is 1.04; the normalized growth (locus YBR229C, strain ROT2, hits give low values) is 1.02; the normalized growth (locus YCL029C, strain bik1, hits give low values) was 1.01; the normalized growth (locus YDL035C, strain GPR1, hits give low values) was 1.08; the normalized growth (locus YDL074C, strain BRE1, hits give low values) is 1.18; the normalized growth (locus YDL101C, strain DUN1, hits give low values) is 1.02. In addition, the normalized growth (locus YDL185W, strain tfp1, hits give low values) is 1.01; the normalized growth (locus YDL192W, strain arf1, hits give low values) was 1.03; the normalized growth (locus YDR101C, strain arx1, hits give low values) was 1.01; the normalized growth under setting [19] is 1.03; the normalized growth (locus YDR162C, strain NBP2, hits give low values) is 1.05; the normalized growth (locus YDR318W, strain mcm21, hits give low values) is 1.03. Besides, the normalized growth runs as follows: (locus YDR388W, hits give low values) 0.999; (locus YDR502C, strain sam2, hits give low values) 1.02; (locus YEL061C, strain CIN8, hits give low values) 1.03; (locus YER110C, hits give low values) 0.998; (locus YER155C, strain BEM2, hits give low values) 1.01; (locus YER167W, strain BCK2, hits give low values) 1.02. The normalized growth is, setting by setting: (locus YGL078C, strain dbp3, hits give low values) 1; (locus YGL086W, strain mad1, hits give low values) 1.01; (locus YGL248W, strain PDE1, hits give low values) 1.05; (locus YGR135W, strain pre9, hits give low values) 1.01; (locus YGR252W, strain gcn5, hits give low values) 1.04; (locus YHR030C, strain SLT2, hits give low values) 1.02. The normalized growth is, setting by setting: (locus YHR079C, strain IRE1 (second series), hits give low values) 0.998; (locus YHR094C, strain hxt1, hits give low values) 1.01; (locus YHR129C, strain ARP1, hits give low values) 1.04; (locus YHR200W, strain rpn10, hits give low values) 1.02; (locus YIL066C, strain RNR3, hits give low values) 1.04; (locus YIL073C, strain SPO22, hits give low values) 1.13. Also, the normalized growth (locus YIL125W, strain kgd1, hits give low values) is 1; the normalized growth (locus YIR030C, strain dcg1, hits give low values) is 1.03; the normalized growth (locus YJL095W, strain BCK1, hits give low values) was 1.08; the normalized growth (locus YJL134W, strain LCB3, hits give low values) is 1.02; the normalized growth (locus YJL168C, strain set2, hits give low values) was 1.01; the normalized growth (locus YJL187C, strain SWE1 (second series), hits give low values) is 1.04. Moreover, the normalized growth (locus YKL009W, strain mrt4, hits give low values) is 0.993; the normalized growth (locus YKL068W, hits give low values) was 1; the normalized growth (locus YKL085W, strain MDH1 (second series), hits give low values) is 1.01; the normalized growth (locus YKL085W, strain MDH1, hits give low values) is 1.01; the normalized growth (locus YKR001C, strain vps1, hits give low values) is 1.07; the normalized growth (locus YLR039C, strain RIC1, hits give low values) is 1.23. In addition, the normalized growth (locus YLR058C, strain SHM2, hits give low values) is 1.03; the normalized growth (locus YLR102C, strain apc9, hits give low values) is 0.991; the normalized growth (locus YLR268W, strain sec22, hits give low values) is 1.04; the normalized growth (locus YLR330W, strain CHS5, hits give low values) is 1.03; the normalized growth (locus YLR342W, strain FKS1 (second series), hits give low values) was 1.06; the normalized growth (locus YLR371W, strain rom2, hits give low values) was 1.02. For the same molecule, the normalized growth reads like this: (locus YLR418C, strain cdc73, hits give low values) 1.15; (locus YML016C, strain PPZ1, hits give low values) 1.02; (locus YML032C, strain rad52, hits give low values) 0.999; (locus YML124C, strain tub3, hits give low values) 1.02; (locus YMR078C, strain ctf18, hits give low values) 1.01; (locus YMR223W, strain ubp8, hits give low values) 1.02. The normalized growth runs as follows: under setting [6], 1.24; (locus YNL067W, strain RPL9B, hits give low values) 1.02; under setting [15], 1.05; (locus YNL233W, strain BNI4, hits give low values) 1.08; (locus YNL250W, strain rad50, hits give low values) 0.995; (locus YNL271C, strain bni1, hits give low values) 1.01. For the same molecule, the normalized growth runs as follows: (locus YNL298W, strain CLA4, hits give low values) 1.01; (locus YNL307C, strain MCK1, hits give low values) 1.01; (locus YNR052C, strain pop2, hits give low values) 1; (locus YOL012C, strain htz1) 1.02; (locus YOL147C, strain pex11, hits give low values) 0.996; (locus YOR061W, strain CKA2, hits give low values) 1.02. Moreover, the normalized growth was 1.02 (locus YOR069W, strain VPS5, hits give low values); 1.01 (locus YOR136W, strain idh2, hits give low values); 1 (locus YOR144C, strain elg1, hits give low values); 1.03 (locus YOR184W, strain ser1, hits give low values); 0.992 (locus YOR316C, strain cot1, hits give low values); 0.998 (locus YPR119W, strain clb2, hits give low values). For the same molecule, the normalized growth reads like this: (locus YPR141C, strain kar3, hits give low values) 1; (locus YPR163C, strain tif3, hits give low values) 1.01; (locus YPR167C, strain met16, hits give low values) 1.02; (strain wtn01, hits give low values) 1.02.

For the origin of these results see PubChem BioAssay AID1159580 (chemical genetic matrix, 2015).
